For this experiment, the target named is Galactokinase (Homo sapiens) (UniProt P51570). In words: qHTS for Inhibitors of Human Galactokinase (GALK): Confirmation Assay for SAR round 4. The conditions noted are these: recombinant GALK, ADP-Glo luminescence, 1 h. The text has this:
Inherited deficiency of galactose-1-phosphate uridyltransferase (GALT) can result in a potentially lethal disorder called Classic Galactosemia (OMIM 230400). Several lines of evidence indicate that an elevated level of galactose-1-phosphate (gal-1-p), the product of galactokinase (GALK), is a major, if not sole, pathogenic mechanism in patients with classic galactosemia. Therefore, finding inhibitors of GALK is a potential novel therapy for this inherent metabolic disease and is the long term goal of this project. Active compounds observed in the qHTS GALK assay (AID: 1868) were cherry picked and re-screened for validation. GALK (provided by Kent Lai) was assayed using ATP and D-(+)-Galactose (Sigma-Aldrich cat# G0750) as substrates. Promega ADP-Glo technology was used to detect the ADP product formed after the kinase reaction. […]
Two uL/well of ATP-buffer solution (35 uM ATP, 20mM HEPES pH8.0, 5 mM MgCl2, 60 mM NaCl, 1 mM DTT, 0.01% BSA final concentration) was dispensed into 1536-well, assay plates (Greiner, solid white medium-binding plates) with Aurora Discovery BioRAPTR Flying Reagent Dispenser (FRD; Beckton-Dickenson). […] Luminescence was detected with the ViewLux plate reader (Perkin Elmer, Waltham, MA) using a 1 sec exposure time and 2x binning.

From PubChem BioAssay AID743373 (National Center for Advancing Translational Sciences (NCATS), 2014) come the findings set out here.

Inconclusive results are not listed. The source made the active and inactive calls. The call rests on the fitted dose curve; in most records, active means well fitted inhibition curve with a large enough effect; inconclusive means small, poorly fitted or top-dose-only effect; inactive means flat fitted curve, though single readings scatter.

Galactokinase (Homo sapiens), sequence (P51570 whole entry, looked up): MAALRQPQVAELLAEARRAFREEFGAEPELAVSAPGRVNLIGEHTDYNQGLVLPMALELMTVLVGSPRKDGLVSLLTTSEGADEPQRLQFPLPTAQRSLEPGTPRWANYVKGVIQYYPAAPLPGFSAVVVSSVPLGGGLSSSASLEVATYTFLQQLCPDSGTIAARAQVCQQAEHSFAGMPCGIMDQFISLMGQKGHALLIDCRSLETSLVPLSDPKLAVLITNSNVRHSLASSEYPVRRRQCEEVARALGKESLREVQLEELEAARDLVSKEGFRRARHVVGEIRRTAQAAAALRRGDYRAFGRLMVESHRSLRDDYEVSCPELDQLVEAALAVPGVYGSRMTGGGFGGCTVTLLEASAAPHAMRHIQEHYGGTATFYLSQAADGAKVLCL

For the compound `CC1=C(C(=O)Nc2nncs2)C(c2nn(C)cc2Cl)N=C(Nc2nc3ccccc3o2)N1` (configuration not stated), the Potency is 6.85 µM (active).

For `Cn1cc(Br)c(C2N=C(Nc3nc4ccccc4o3)NC3=C2C(=O)CCC3)n1` (configuration not stated), the Potency is 4.32 µM (active).
